Laboratory results from the supplement of paper PMC9399229.
Several values for one entry are separate records, joined by “and”; a condition that tells them apart may be missing. Equal entries are not always repeated. Structures can show the parent of a compound that is named as a salt. ± gives the standard deviation of the averaged measurements. Whole data set: some 1,900 compounds, median “relative cell viability (CellTiter-Glo), compound alone” near 1, cut for the lowest 2% near 0.16. This is one part of a sample in which the lowest values are shown more often than they occur.

These compounds were tested on Hep3B (assay: relative cell viability (CellTiter-Glo), compound alone (fraction); higher = more viable cells (less growth inhibition)). Conditions: cabozantinib 0 µM; 4 days.

Compound | relative cell viability
O=C(O)C1=CO[C@@H](O[C@@H]2O[C@H](CO)[C@@H](O)[C@H](O)[C@H]2O)[C@@H]2C(CO)=CC[C@H]12 [Geniposidic acid] | 1.04 ± 0.16
COc1cc(N2CCC(N)CC2)ccc1Nc1ncc(Cl)c(-c2c[nH]c3ccccc23)n1 | 0.138 ± 0.00027
CCOc1cc(N2CCC(O)CC2)ccc1Nc1ncc2c(n1)N(C)c1ccccc1C(=O)N2C | 1.14 ± 0.05
CNC(=O)c1ccccc1Nc1nc(Nc2ccc(N3CCOCC3)cc2OC)ncc1Cl | 0.273 ± 0.0076
Nc1ncnc2c1C(=O)N(c1ccc([C@H]3CC[C@H](CC(=O)O)CC3)cc1)CCO2 | 1.289 ± 0.0053
CC(C)C[C@H](NP(=O)(O)O[C@@H]1O[C@@H](C)[C@H](O)[C@@H](O)[C@H]1O)C(=O)N[C@@H](Cc1c[nH]c2ccccc12)C(=O)O [Phosphoramidon Disodium Salt] | 1.169 ± 0.0058
Cn1nnc2c(C(N)=O)ncn2c1=O [Temozolomide] | 1.25 ± 0.15
Cc1cc(N2CCOCC2)ccc1Nc1nc(NC2CCCCC2)c2[nH]cnc2n1 | 0.971 ± 0.072
CC(C)(C)c1ccc(-c2nc3ccccc3[nH]2)cc1 | 0.591 ± 0.042
COc1cc2c(c(OC)c1OC)-c1c(cc3c(c1OC)OCO3)CC(C)C(C)C2 (stereo not drawn) [Schisandrin B (Sch B)] | 0.988 ± 0.053
Nc1ccc2ncnc(NCCc3ccc(Oc4ccccc4)cc3)c2c1 | 1.22 ± 0.066
Cn1nnc(-c2ccc3c(c2)[nH]c2nc(Cc4ccccc4)nc(NC4CCC(N)CC4)c23)n1 (stereo not drawn) | 0.194 ± 0.0028
CN(C)CCC[C@@]1(c2ccc(F)cc2)OCc2cc(C#N)ccc21 [Escitalopram Oxalate] | 1.13 ± 0.13
N#CSc1cc(SC#N)c(N)nc1N | 1.061 ± 0.0035
CCOC(=O)c1ccc(N2NC(=O)C(=Cc3ccc([N+](=O)[O-])o3)C2=O)cc1 | 0.977 ± 0.14
Cn1cc(-c2ccc3c(c2)CCN3C(=O)Cc2cccc(C(F)(F)F)c2)c2c(N)ncnc21 | 1.34 ± 0.066
CC(C)(C)c1cc(C(=O)C(C#N)=NNc2cccc(Cl)c2)no1 | 1.11 ± 0.17

Compound | relative cell viability
O=C(NC1CCNCC1)c1n[nH]cc1NC(=O)c1c(Cl)cccc1Cl | 0.157 and 0.162
O=C(NC1CCOCC1)c1ccc(-c2cc(-c3c[nH]nc3-c3ccccn3)ccn2)cc1 | 1.23 ± 0.2
CC(=O)OCOC(=O)CN(CC(=O)OCOC(C)=O)c1ccccc1OCCOc1ccccc1N(CC(=O)OCOC(C)=O)CC(=O)OCOC(C)=O | 1.12 ± 0.016
CNC(=O)[C@@H](c1ccccc1)N1CCc2cc(OC)c(OC)cc2[C@@H]1CCc1ccc(C(F)(F)F)cc1 [Almorexant HCl] | 1.19 ± 0.11
Cc1c(N(C)C)c(=O)n(-c2ccccc2)n1C [Amidopyrine] | 1.07 ± 0.062
COc1ccc2c(Oc3ccc(NC(=O)c4c(C)n(CC(C)(C)O)n(-c5ccccc5)c4=O)nc3)ccnc2c1 | 1.16 ± 0.024
O=C(NNc1nc2cc(F)ccc2n2cccc12)c1cnccn1 | 0.383 ± 0.013
C=C1C(=O)[C@]23[C@H](O)[C@H]1CC[C@H]2[C@@]12CO[C@]3(O)[C@@H](O)[C@@H]1C(C)(C)CC[C@@H]2O [Oridonin] | 0.9649 ± 0.0085
CCS(=O)(=O)N1CC(CC#N)(n2cc(-c3ncnc4[nH]ccc34)cn2)C1 | 0.983 ± 0.088
CO[C@H]1/C=C\C=C(/C)C(=O)NC2=CC(=O)C(NCCN(C)C)=C(C[C@@H](C)C[C@H](OC)[C@H](O)[C@@H](C)/C=C(\C)[C@@H]1OC(N)=O)C2=O [17-DMAG (Alvespimycin) HCl] | 0.267 ± 0.043
CN1CC[C@H](c2c(O)cc(O)c3c(=O)cc(-c4ccccc4Cl)oc23)[C@H](O)C1 [Flavopiridol HCl] | 0.183 ± 0.015
CN1CC[C@H](c2c(O)cc(O)c3c(=O)cc(-c4ccccc4Cl)oc23)[C@H](O)C1 [Flavopiridol (Alvocidib)] | 0.143 ± 0.043
CC(=O)N1c2ccc(-c3ccc(C(=O)O)cc3)cc2[C@H](Nc2ccc(Cl)cc2)C[C@@H]1C | 0.698 ± 0.027
N#Cc1c(NC(=O)c2cccc3ccccc23)sc2c1CCCC2 [JNK Inhibitor IX] | 1.1 ± 0.056
Cc1cc2c(cc1CC(=O)c1sccc1S(=O)(=O)Nc1onc(C)c1Cl)OCO2 [Sitaxentan sodium] | 1.18 ± 0.062
COc1cc(OC)c2c(=O)[nH]c(-c3cc(C)c(OCCO)c(C)c3)nc2c1 | 0.805 ± 0.0086
